Our source for the AC50 values is PubChem BioAssay AID720650 (Broad Institute, 2013).

Calls of active or inactive are those of the source. The rule behind the calls is not given here.

Broadly, the AC50 is the midpoint of the concentration-response curve, whichever way the signal moves.

A short description of this assay: C difficile toxins, biochemical counterscreen, UDPG substrate absence, confirmatory dose response (AID 720650). As to conditions: series mostly up to 19.5 µM.
Take `CC(=O)Nc1cnc(-c2ccccc2O)cn1`: the AC50 was 15.3 µM (active).

With `CN(CCN1CCOCC1)C(=O)CC1C(=O)NCCN1Cc1ccccc1C(F)(F)F` (configuration not stated), the AC50 result was “inactive”.

As to `CC(C)NC(=O)N1CC[C@@H]2[C@H]1c1cc(-c3ccccc3)ccc1N(C)[C@H]2CO`, the AC50 is 5.77 µM (active).

In the case of `C=CCc1ccc(O)c(-c2ccc(O)c(CC=C)c2)c1`, the AC50 was > 39 µM (inactive).

Regarding `COc1ccccc1-n1c(SCC(=O)O)nc2c(sc(=S)n2-c2ccc(C)c(C)c2)c1=O`, the AC50 was > 39 µM (inactive).

On to `O=c1c2ccc(Cl)cc2[nH]c(=S)n1-c1cccnc1`, for which the AC50 result was “inactive”.

`COc1ccccc1CNC(=O)CNC(=O)N1CC(=O)Nc2ccccc21`: the AC50 entry is “inactive”.

As for `C[C@H](CO)N1C[C@H](C)[C@@H](CN(C)C(=O)Nc2ccc(C(F)(F)F)cc2)Oc2ccc(NC(=O)C3CCCCC3)cc2C1=O`, the AC50 result was “inactive”.

As to `COc1cc(/C=N/NC(=O)C2COc3ccccc3O2)ccc1O` (configuration not stated), the AC50 entry was “inactive”.

For `CCCNC(=O)C1CCN(S(=O)(=O)c2c(C)noc2/C=C\c2ccc(OC)cc2)CC1`, the AC50 result was “inactive”.

In the case of `CCC(CO)[n+]1c(C)cc(/C=C2\Sc3ccccc3N2Cc2ccccc2)cc1C` (configuration not stated), the AC50 is 3.4 µM (active).

Take `Cc1cc(C(=O)N2CCN(Cc3ccccc3)CC2)ccc1[N+](=O)[O-]`: the AC50 entry is “inactive”.

`CCOC(=O)N1CCN(C(=S)NC(=O)c2ccc(F)c(F)c2)CC1`: the AC50 entry is “inactive”.

Regarding `COc1ccc(C(=O)Nc2cc(Cl)ccc2C(=O)O)cc1`, the half-maximal activity concentration (AC50) is 10.4 µM (active).

Take `Cc1cc(C)nc(/N=C(\N)Nc2ccccc2-c2ccccc2)n1`: the AC50 was > 39 µM (inactive).

Regarding `Cn1ncc(Br)c1C(=O)N/N=C/c1cccc(OC2CSC2)c1`, the AC50 entry was “inactive”.

For `O=C(Nc1ccncc1)c1ccc(-c2ccccc2)cc1`, the AC50 result is “inactive”.

With `C/C(=N\NC(=O)CSc1nc2ccccc2c(=O)n1-c1ccccc1C)c1cccs1`, the AC50 entry was “inactive”.

On to `CCc1ccc2oc(-c3cc(N)ccc3Cl)nc2c1`, for which the AC50 entry was “inactive”.

`O=C(NN=Cc1cc(Br)c(O)c(Br)c1)c1ccccc1NS(=O)(=O)c1cccs1`: the AC50 result was “inactive”.

Consider `Cc1ccccc1NS(=O)(=O)c1ccc(OCC(=O)N2CCCCC2)cc1`, for which the AC50 entry is “inactive”.

Turning to `Oc1ccc(Cc2ccc(Cl)cc2)c(O)c1`, the AC50 is > 39 µM (inactive).
